Results from the supplement of paper PMC11732987, “Enantioselective OTUD7B fragment discovery through chemoproteomics screening and high-throughput optimisation” (Communications Chemistry, 2025).

Experiments:
Experiment in all cases: log2 ratio of Biotin-Ahx-Ub-VS probe labelling (fragment/DMSO); higher = less target engagement (more negative = stronger competition), active = hit call of the paper (q ≤ 0.05, log2 ratio ≤ -1)
Conditions in all cases: compound concentration: 200 uM; treatment time: 3 h
USP42 = target: T1, USP42 (UniProt Q9H9J4)
T1 sequence (whole entry): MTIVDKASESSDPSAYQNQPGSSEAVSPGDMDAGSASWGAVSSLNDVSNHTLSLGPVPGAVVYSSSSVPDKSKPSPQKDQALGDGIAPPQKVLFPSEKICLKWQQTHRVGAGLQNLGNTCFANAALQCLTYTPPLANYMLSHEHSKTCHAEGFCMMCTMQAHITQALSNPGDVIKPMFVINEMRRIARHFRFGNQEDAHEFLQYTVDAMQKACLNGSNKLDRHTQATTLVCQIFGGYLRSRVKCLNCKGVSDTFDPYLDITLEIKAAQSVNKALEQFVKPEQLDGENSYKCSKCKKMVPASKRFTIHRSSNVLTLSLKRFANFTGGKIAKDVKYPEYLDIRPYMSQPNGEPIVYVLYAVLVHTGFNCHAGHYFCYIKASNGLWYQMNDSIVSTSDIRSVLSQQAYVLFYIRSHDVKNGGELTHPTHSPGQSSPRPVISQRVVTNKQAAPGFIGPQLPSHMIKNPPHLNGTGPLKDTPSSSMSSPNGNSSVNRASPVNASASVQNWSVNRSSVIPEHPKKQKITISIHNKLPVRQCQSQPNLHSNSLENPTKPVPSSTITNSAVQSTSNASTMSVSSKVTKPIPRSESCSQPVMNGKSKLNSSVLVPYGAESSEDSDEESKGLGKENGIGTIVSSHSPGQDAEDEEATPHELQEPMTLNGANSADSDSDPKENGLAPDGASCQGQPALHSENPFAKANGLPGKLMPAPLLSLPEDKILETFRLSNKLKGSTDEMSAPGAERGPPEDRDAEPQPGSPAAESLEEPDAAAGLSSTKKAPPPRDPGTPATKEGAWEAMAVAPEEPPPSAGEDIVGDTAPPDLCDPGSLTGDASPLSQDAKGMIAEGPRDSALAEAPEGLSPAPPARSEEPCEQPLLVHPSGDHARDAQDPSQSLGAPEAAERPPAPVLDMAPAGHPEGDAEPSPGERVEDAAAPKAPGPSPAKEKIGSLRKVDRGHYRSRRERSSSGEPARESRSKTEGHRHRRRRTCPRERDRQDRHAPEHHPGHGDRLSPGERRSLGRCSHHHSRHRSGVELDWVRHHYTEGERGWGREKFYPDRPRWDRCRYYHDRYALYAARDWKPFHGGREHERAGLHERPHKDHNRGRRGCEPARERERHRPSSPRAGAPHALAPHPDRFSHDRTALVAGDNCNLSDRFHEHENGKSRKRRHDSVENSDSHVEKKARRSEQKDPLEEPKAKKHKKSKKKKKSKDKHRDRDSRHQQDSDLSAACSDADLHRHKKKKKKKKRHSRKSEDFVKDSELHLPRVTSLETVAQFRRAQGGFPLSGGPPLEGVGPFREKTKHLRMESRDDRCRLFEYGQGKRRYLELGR
Outline: (§1)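 HEK293T lysate (495 µg per sample, in Tris/CHAPS/IGEPAL buffer with protease inhibitors) was exposed in triplicate for 3 h to fragment at 200 µM or to vehicle, then to Biotin-Ahx-Ub-VS at 0.5 µM final for 1 h. Labelled DUBs were enriched on NeutrAvidin, digested with LysC and trypsin, and analysed by diaPASEF LC-MS/MS. Spectronaut label-free quantities were normalised to the global median, and values are average log2 ratios of fragment over vehicle from an unpaired t-test. Only proteins with ≥2 unique peptides were used.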

USP46 = USP46 (UniProt P62068)
Sequence of USP46 (P62068 whole entry): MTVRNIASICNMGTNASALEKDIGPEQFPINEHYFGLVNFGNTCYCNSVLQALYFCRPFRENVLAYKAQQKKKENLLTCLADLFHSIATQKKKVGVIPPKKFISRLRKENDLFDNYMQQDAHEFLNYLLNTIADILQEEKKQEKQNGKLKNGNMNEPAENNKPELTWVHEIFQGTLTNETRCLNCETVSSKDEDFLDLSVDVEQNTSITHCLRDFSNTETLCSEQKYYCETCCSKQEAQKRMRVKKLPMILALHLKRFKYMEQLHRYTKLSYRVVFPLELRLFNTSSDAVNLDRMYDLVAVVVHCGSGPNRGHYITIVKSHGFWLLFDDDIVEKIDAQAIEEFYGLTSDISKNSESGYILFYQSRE
Outline: as §1

USP47 = target: T2, USP47 (UniProt Q96K76)
T2 sequence (whole entry): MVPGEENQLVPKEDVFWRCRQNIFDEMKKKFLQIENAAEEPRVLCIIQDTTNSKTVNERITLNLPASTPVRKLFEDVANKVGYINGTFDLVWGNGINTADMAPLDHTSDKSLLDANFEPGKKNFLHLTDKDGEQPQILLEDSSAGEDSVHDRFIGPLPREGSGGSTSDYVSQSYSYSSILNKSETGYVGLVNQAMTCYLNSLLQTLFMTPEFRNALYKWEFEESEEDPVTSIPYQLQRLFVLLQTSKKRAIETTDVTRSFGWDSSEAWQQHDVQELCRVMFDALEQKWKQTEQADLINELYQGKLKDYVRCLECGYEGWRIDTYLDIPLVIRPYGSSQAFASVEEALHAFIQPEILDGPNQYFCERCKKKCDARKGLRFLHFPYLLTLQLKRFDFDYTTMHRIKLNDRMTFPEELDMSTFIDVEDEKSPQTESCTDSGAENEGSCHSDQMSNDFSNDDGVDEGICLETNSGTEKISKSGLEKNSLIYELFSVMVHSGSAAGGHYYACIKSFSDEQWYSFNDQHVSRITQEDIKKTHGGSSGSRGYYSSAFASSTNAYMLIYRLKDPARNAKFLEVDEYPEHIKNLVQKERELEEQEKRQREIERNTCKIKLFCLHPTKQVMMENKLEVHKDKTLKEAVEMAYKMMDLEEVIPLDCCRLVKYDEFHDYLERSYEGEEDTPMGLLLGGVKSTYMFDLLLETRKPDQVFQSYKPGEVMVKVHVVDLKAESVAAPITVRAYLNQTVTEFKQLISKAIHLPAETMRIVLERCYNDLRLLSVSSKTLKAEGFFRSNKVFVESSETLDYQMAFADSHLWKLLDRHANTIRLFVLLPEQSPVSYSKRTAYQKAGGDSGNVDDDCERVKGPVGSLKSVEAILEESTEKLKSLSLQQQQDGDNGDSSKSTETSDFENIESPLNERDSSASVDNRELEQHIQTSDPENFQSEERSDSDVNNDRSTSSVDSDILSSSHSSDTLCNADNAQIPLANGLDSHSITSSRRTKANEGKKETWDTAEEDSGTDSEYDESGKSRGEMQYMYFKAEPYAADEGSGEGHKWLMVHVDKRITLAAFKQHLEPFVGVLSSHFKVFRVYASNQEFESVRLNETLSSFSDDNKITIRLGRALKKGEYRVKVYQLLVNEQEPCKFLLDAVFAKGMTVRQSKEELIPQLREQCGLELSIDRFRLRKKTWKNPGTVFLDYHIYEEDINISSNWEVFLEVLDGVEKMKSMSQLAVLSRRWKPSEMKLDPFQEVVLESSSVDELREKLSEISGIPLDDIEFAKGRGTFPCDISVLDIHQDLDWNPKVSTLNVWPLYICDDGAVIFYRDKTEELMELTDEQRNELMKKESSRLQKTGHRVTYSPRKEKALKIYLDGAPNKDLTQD
Outline: as §1

USP48 = target: T3, USP48 (UniProt Q86UV5)
T3 sequence (whole entry): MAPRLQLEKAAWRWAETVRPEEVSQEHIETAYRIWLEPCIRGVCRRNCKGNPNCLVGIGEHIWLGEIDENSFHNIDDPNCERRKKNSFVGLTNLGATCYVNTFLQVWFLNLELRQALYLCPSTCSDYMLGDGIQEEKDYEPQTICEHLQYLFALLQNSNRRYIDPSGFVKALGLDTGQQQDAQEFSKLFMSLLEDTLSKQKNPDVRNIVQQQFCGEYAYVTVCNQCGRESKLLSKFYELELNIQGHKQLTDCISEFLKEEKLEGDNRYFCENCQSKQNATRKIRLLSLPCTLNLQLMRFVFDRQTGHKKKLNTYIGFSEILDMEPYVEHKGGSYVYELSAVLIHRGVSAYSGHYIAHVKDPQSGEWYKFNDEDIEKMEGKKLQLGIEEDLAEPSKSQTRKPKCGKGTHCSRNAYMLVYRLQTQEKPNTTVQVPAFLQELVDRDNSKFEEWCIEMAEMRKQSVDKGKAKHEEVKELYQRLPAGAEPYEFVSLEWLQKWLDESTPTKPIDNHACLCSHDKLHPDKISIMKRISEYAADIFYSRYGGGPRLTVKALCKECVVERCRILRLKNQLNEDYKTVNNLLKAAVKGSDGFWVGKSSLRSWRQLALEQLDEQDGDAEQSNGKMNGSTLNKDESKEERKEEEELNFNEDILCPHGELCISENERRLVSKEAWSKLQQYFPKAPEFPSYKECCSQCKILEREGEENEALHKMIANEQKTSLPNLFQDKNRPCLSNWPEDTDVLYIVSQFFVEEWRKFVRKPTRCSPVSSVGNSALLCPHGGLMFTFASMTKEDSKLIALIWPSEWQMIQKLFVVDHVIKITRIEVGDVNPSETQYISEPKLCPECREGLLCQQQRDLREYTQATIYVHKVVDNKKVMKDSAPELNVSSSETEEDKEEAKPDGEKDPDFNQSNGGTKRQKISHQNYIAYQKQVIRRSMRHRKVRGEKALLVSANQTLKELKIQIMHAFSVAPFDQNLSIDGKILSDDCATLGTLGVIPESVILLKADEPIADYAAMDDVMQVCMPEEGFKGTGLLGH
Outline: as §1

USP5 = target: T4, USP5 (UniProt P45974)
T4 sequence (whole entry): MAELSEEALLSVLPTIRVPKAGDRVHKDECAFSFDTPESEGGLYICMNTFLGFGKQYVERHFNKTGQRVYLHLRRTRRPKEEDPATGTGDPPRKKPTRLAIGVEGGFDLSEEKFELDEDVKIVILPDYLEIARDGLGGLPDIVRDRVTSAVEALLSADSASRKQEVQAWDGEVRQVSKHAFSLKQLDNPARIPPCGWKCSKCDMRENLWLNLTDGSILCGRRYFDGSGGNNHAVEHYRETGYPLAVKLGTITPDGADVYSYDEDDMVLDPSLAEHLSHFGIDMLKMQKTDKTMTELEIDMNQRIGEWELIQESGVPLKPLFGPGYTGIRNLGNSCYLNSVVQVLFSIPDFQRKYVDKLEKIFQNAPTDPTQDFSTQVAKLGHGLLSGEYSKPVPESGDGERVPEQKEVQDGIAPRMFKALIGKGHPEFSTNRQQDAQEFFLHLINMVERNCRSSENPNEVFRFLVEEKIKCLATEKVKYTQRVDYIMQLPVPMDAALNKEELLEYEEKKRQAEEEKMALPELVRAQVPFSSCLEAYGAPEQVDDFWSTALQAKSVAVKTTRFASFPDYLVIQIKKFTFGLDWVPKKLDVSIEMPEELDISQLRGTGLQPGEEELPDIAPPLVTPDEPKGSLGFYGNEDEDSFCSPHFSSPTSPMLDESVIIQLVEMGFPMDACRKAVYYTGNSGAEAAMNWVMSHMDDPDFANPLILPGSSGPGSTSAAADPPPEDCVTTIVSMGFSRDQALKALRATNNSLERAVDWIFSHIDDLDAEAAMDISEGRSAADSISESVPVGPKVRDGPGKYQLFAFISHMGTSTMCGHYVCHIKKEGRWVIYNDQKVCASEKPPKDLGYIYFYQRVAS
Outline: as §1

USP54 = USP54 (UniProt Q70EL1)
Sequence of USP54 (Q70EL1 whole entry): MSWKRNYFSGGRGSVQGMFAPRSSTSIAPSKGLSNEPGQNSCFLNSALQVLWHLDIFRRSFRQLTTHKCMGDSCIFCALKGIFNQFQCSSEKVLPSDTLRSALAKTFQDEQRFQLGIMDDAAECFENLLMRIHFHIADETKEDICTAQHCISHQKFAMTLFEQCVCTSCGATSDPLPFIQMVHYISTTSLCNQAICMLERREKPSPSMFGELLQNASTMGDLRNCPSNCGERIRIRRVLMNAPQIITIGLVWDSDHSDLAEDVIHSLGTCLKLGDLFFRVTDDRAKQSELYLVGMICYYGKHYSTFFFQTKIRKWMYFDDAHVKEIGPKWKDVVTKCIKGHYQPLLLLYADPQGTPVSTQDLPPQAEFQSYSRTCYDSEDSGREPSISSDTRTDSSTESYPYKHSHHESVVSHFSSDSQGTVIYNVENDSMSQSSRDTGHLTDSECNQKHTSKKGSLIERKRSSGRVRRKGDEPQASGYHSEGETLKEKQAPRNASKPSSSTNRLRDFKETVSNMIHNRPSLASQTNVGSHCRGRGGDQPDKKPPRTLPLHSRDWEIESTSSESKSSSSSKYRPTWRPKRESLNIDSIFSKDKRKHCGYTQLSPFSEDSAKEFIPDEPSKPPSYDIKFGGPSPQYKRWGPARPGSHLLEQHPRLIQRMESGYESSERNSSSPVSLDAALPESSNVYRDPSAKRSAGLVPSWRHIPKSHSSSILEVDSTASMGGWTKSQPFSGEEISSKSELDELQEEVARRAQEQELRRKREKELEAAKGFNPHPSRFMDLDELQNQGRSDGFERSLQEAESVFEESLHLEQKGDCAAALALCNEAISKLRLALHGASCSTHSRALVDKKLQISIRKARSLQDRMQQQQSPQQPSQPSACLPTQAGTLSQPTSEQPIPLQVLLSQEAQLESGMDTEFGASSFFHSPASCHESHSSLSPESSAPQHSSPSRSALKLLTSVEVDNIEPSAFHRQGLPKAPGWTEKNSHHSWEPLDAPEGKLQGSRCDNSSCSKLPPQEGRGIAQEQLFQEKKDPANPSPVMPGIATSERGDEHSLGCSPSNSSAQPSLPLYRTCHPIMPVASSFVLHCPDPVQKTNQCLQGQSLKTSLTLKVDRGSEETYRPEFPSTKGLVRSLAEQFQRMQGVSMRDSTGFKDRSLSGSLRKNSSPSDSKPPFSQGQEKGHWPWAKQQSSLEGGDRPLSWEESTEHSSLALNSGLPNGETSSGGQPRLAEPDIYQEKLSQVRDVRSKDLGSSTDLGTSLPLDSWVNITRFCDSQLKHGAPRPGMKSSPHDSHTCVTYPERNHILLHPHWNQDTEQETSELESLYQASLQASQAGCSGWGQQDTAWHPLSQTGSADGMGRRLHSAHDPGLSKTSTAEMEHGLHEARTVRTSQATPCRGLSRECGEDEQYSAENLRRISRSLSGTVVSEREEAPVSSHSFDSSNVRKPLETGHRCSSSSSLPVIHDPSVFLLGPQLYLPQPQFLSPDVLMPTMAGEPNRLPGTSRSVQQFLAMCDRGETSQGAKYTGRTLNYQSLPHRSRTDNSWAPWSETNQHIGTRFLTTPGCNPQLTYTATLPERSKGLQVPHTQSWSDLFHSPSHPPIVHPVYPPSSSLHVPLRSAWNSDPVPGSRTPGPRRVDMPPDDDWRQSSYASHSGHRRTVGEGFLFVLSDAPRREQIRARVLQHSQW
Outline: as §1

USP7 = USP7 (UniProt Q93009)
Sequence of USP7 (Q93009 whole entry, looked up): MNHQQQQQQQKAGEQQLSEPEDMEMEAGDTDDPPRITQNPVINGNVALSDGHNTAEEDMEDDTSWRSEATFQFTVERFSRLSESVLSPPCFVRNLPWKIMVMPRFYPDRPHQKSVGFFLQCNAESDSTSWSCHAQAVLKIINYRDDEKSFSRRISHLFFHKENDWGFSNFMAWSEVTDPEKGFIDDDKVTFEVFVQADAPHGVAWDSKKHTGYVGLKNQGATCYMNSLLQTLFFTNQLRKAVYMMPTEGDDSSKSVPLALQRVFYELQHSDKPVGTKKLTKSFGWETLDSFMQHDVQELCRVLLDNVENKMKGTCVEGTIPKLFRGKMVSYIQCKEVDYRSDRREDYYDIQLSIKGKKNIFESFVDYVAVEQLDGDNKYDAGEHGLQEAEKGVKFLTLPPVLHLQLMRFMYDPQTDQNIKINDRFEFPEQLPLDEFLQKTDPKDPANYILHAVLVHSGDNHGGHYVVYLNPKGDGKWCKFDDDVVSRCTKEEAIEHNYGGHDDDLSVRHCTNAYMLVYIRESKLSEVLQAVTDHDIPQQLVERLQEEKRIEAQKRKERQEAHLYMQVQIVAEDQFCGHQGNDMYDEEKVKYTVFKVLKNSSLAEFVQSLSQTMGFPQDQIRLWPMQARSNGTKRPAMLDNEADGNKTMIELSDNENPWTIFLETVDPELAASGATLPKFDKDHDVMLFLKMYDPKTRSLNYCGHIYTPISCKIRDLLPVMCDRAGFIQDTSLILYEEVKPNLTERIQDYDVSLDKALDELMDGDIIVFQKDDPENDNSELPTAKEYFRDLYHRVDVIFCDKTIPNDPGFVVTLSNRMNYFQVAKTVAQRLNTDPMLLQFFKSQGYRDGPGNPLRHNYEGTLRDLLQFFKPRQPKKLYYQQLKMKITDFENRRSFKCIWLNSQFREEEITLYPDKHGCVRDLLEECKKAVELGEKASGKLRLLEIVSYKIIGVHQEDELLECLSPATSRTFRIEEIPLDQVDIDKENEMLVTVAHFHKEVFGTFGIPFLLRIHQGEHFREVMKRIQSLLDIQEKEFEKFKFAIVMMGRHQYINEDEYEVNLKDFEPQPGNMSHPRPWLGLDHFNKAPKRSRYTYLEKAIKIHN
Outline: as §1

USP8 = target: T5, USP8 (UniProt P40818)
T5 sequence (whole entry): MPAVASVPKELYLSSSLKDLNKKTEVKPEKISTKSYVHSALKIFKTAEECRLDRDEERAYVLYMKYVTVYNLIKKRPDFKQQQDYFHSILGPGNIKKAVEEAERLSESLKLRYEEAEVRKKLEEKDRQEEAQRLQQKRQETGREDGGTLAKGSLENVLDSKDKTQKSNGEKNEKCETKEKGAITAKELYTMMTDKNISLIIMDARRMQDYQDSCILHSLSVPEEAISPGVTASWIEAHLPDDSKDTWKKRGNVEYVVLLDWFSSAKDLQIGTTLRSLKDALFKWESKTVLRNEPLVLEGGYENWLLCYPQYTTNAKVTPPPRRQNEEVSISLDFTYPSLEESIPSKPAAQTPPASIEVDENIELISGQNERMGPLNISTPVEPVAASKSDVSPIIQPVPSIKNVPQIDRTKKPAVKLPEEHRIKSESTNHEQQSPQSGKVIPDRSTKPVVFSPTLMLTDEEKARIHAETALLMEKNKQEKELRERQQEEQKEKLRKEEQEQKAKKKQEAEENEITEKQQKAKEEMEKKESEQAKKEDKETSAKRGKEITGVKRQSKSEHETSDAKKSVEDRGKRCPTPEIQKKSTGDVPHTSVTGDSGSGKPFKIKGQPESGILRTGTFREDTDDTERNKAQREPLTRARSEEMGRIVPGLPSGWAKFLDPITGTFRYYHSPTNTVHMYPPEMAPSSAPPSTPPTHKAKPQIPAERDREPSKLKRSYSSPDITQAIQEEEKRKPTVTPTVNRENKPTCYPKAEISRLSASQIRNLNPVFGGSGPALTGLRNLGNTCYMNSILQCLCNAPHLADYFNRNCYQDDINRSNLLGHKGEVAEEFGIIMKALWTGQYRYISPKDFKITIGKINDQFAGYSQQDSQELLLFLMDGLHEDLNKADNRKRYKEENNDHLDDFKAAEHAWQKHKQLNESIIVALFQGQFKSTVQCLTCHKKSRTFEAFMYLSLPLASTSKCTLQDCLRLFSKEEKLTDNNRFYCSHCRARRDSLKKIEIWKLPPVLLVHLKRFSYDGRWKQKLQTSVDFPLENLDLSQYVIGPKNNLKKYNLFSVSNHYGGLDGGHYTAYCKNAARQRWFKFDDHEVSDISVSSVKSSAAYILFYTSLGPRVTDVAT
Outline: as §1

Measured: log2 ratio of Biotin-Ahx-Ub-VS probe labelling

Cl.Cn1nccc1C(NC(=O)CCl)c1ccccc1 (stereo not drawn)
active: USP47 -1.1
inactive: USP42 0.0316 | USP46 0.114 | USP48 -0.11 | USP5 0.239 | USP54 0.34 | USP7 -0.284 | USP8 -0.582
